Compound activity as filed in PubChem.
CYP2C19 activ = activators of human cytochrome P450 2C19 | activation factor at 5 µM | 96,000 tested, under 10 active | AID 1025 | recombinant CYP2C19, luciferin-H EGE luminescence; stronger effect = higher value; 0 = fully inhibited enzyme, 1 = untreated enzyme | P33261;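 active = activation factor of at least 2 at 5 µM in the primary screen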;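 note: 0 = wells with 2.5 mM tranylcypromine and 1 = vehicle-only wells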
Target sequence (P33261 whole entry, looked up): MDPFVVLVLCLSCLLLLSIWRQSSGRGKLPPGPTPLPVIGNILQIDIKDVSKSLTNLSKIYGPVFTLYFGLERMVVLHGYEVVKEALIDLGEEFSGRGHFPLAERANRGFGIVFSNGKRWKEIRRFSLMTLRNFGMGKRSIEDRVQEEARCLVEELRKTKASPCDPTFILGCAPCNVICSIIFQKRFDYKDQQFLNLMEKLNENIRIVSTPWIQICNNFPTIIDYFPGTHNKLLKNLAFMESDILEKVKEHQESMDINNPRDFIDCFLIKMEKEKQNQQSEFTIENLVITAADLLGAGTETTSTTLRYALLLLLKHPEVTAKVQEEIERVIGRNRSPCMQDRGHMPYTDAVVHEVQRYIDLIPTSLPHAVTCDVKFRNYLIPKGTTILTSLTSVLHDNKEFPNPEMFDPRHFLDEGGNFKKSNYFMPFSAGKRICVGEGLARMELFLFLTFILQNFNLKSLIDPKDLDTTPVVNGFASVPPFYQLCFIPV
CYP2C9 inhib = human CYP2C9 inhibition | P11712 | CYP2C9 Supersomes, luciferin-H conversion, luminescence | inhibition, % at 5 µM | hit rate 20% among 96,000 | AID 777;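 active = blocking of liver enzyme CYP2C9 beyond about 50% at 5 µM, limit read from the data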
Measles CPE = protection of cells from measles virus. Measles virus-infected cells, CPE protection, absorbance. protection (pct of control), % at 4 µM. hit rate 1.5% among 140,000; in the data active = protection mostly above about 24%, no sharp cut-off; inactive = mostly below about 26%
CYP2C9 act = increases human cytochrome P450 2C9 activity; P11712; AID 1024; hit rate 1.4% among 96,000; recombinant CYP2C9, luciferin-H conversion, luminescence; stronger effect = higher value; factor 1 = untreated enzyme, 0 = blocked; activation factor at 5 µM;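 active = activation factor of 2 or more for CYP2C9 at a 5 µM dose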;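 note: 0 = sulfaphenazole-blocked wells and 1 = vehicle-only wells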
CYP2C19 inh = blocks human cytochrome P450 2C19. CYP2C19 Supersomes, luciferin-H EGE luminescence, 30 min. inhibition, % at 5 µM. hit rate 21% among 96,000. AID 778;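 active = CYP2C19 inhibition above a set limit at 5 µM in the primary screen, cut at about 50% in these data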;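 note: plate controls were negative control wells for no effect and 2.5 mM tranylcypromine positive control for full effect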
Active calls of the source: *; / = no result shown. Rows were chosen to be rich in hits. Some 22% of all compounds tested hit in one or more screens of this group.

SMILES | CYP2C19 activ | CYP2C9 inhib | Measles CPE | CYP2C9 act | CYP2C19 inh
COc1ccc(Oc2nc(C)cc(C)c2S(=O)(=O)c2ccc(C)cc2)cc1 | 0.7 | 34 | 5 | 0.7 | 31
CCCCc1cc(O)c(CCCC)c(O)c1 | 0.1 | 97* | 5 | 0 | 90*
N#CC(=C1CCCC1)c1nc(-c2ccccc2O)cs1 | 0.3 | 37 | 27 | 0.6 | 72*
CC1CCN(C(=O)c2ccc(CSc3nc4ccncc4n3Cc3ccc(F)cc3)cc2)CC1 | / | / | 5 | / | /
CC1CN(C(=O)c2cc3c(s2)CCC3)CC(C)O1 (configuration not stated) | 0.9 | 22 | 12 | 0.8 | 7
N#Cc1cnn(-c2ncnc3sc4c(c23)CCCC4)c1N | 0.6 | 89* | 4 | 0.1 | 39
CCCCCn1c(CN2CCN(C(=O)OCC)CC2)nc2c1c(=O)[nH]c(=O)n2C | 1.1 | -4 | 6 | 1 | -10
CCN(CC)S(=O)(=O)c1ccc(OC)c(NC(=S)Nc2cccc(C)c2C)c1 | / | / | 45* | / | /
Cn1c(CNc2cccc(Cl)c2)nnc1SCC(=O)OC1CCCCC1 | 0.2 | 81* | 9 | 0.2 | 79*
CCc1ccc(C(=O)NCc2ccc(Cl)cc2Cl)cc1 | / | / | 6 | / | /
Cc1nnc2c3ccccc3c(-c3cccc4ccccc34)nn12 | 0.4 | 8 | 7 | 0.9 | 61*
O=C(CNC(=O)c1cccc(Br)c1)NCCc1nc2ccccc2[nH]1 | 0.8 | 41 | 4 | 0.6 | 23
Nc1nc(Nc2cccc(F)c2)nc2ccccc12 | 0.4 | 56* | 8 | 0.4 | 62*
CCOC(=O)C1=C(CN2CCC(C)CC2)NC(=O)NC1c1ccc(Cl)cc1 (configuration not stated) | 0.2 | 89* | 17 | 0.1 | 78*
COc1ccc(NS(=O)(=O)c2ccc(Oc3ncccn3)cc2)cc1 | 0.2 | 69* | 2 | 0.3 | 81*
O=c1cc2[nH]c3ccccc3c(=O)n2nc1-c1ccccc1 | 0.6 | 71* | 9 | 0.3 | 37
CN1CCc2nc(SCCOc3ccccc3)c(C#N)cc2C1 | 0.1 | 49 | 6 | 0.5 | 91*
CCc1ccc(OCC(=O)N/N=C/c2cc([N+](=O)[O-])ccc2N2CCCCCC2)cc1 | / | / | 12 | / | /
Cc1ccc(NC(=S)NCCc2ccc(F)cc2)c(C)c1 | / | / | 9 | / | /
O=S(=O)(c1cccs1)N1CCCc2ccccc21 | 0.2 | -113 | 4 | 2.1* | 85*
Cc1ccc(Sc2nc3c(c(=O)[nH]c(=O)n3C)n2CCc2ccccc2)cc1 | 1 | 16 | 26 | 0.8 | 3
C=CCOCCN1C(=O)C2C(c3ccccc3)C=CC(c3ccccc3)C2C1=O (configuration not stated) | 0.3 | 40 | 7 | 0.6 | 66*
CS(=O)(=O)c1cnc2c(-c3ccc(F)cc3)cnn2c1N | 0.9 | 6 | 5 | 0.9 | 7
O=C(Cn1cnc2c(cnn2-c2ccc(Cl)cc2)c1=O)NC1CCCCC1 | 1.2 | -20 | 3 | 1.2 | -18
CCC(=O)N(CCC1(C(C)C)CCOC(C)(C)C1)Cc1ccco1 (configuration not stated) | 0.4 | 14 | 5 | 0.9 | 59*
SMILES | CYP2C19 activ | CYP2C9 inhib | Measles CPE | CYP2C9 act | CYP2C19 inh
FC(F)(F)c1cccc(NC(=S)NCCN2CCOCC2)c1 | / | / | 32 | / | /
O=C(N/N=C/c1c[nH]c2ccccc12)C1CC1(c1ccccc1)c1ccccc1 (configuration not stated) | / | / | 7 | / | /
CCN1CCN(c2cc(C)c3cc(NC(=O)Cc4ccccc4OC)ccc3n2)CC1 | 0.9 | 0 | 10 | 1 | 14
Cc1noc(C)c1COC(=O)CCCc1nc2ccccc2s1 | 0.6 | 51* | 3 | 0.5 | 41
CCCn1nnnc1SCC(=O)N1CCN(C(=O)c2ccco2)CC1 | 1 | -1 | 16 | 1 | 0
Cc1ccc(-n2c(C)cc(/C=N/NC(=O)CC3(C)OCCO3)c2C)cc1 | / | / | 22 | / | /
CN(C(=O)c1ccccn1)c1nnc(-c2cccnc2)s1 | / | / | 25 | / | /
N#CC1=C(N)OC2=C(C(=O)CCC2)C1c1ccccc1 (configuration not stated) | 0.8 | 13 | 34* | 0.9 | 19
COc1cccc(C(=O)CN2CCN(S(=O)(=O)c3cccc([N+](=O)[O-])c3)CC2)c1 | / | / | 19 | / | /
CCOC(=O)CC1=NC(=O)CS1 | 1.1 | -8 | 3 | 1.1 | -8
CS(=O)(=O)N1CCN(C(=O)c2cc(-c3ccncc3)nc3ccc(Cl)cc23)CC1 | 0.6 | 68* | 27 | 0.3 | 36
O=S(=O)(c1ccc(OCC(O)CN2CCCC2)cc1)N1CCOCC1 (configuration not stated) | 1 | 38 | 13 | 0.6 | 0
COc1ccc(C(=O)C2CCN(S(=O)(=O)c3ccc4c(c3)OCCO4)CC2)cc1 | 0 | 14 | 6 | 0.9 | 98*
O=C(CCCOc1ccc(Cl)cc1Cl)n1nnc2ccccc21 | / | / | 8 | / | /
O=C(NCC(c1cccnc1)N1CCN(c2ccc(F)cc2)CC1)OCc1ccccc1 (configuration not stated) | 0.1 | 82* | 1 | 0.2 | 85*
Cc1cccc(N2C(N)=NC(N)=NC23CCCCC3)c1 | 1 | 7 | 5 | 0.9 | 0
CCn1c(CNc2ccccc2Cl)nnc1SCC(=O)NCc1ccccc1 | 0.9 | 20 | 16 | 0.8 | 9
COc1ccc(C2Nc3ccccc3C(=O)N2c2ccccc2)cc1CSc1ccccn1 (configuration not stated) | / | / | 4 | / | /
C=CCn1c(NCc2ccc3c(c2)OCO3)nc2ccccc21 | 0.1 | 73* | 2 | 0.3 | 95*
Cc1cc(C)c(NC(=O)C2C3/C=C\CCCCC32)c(C)c1 (configuration not stated) | 0.6 | 1 | 4 | 1 | 38
Clc1ccc(-c2csc(N/N=C/c3ccc4c(c3)OCO4)n2)cc1 | / | / | 35 | / | /
C=CCN1CC(c2nc3ccccc3n2CCOc2ccccc2)CC1=O (configuration not stated) | 0.4 | 73* | 18 | 0.3 | 60*
CCCC(c1nnnn1Cc1ccco1)N1CCN(c2cc(Cl)ccc2C)CC1 (configuration not stated) | 0.6 | 60* | 6 | 0.4 | 42
Cc1ccc(NC(=O)COS(=O)c2ccc(C)cc2)cc1 (configuration not stated) | 0.7 | 44 | 6 | 0.6 | 32
C/C(N)=C(/C#N)C(=O)CSc1nnnn1-c1ccc(C)cc1C | 0 | 31 | 5 | 0.7 | 100*
SMILES | CYP2C19 activ | CYP2C9 inhib | Measles CPE | CYP2C9 act | CYP2C19 inh
Cc1ccc(CSc2nnc(-c3cccnc3)o2)cc1 | 0.3 | 58* | 20 | 0.4 | 70*
CC(C)COC(=O)c1nnsc1NC(=O)Nc1ccccc1 | 0.8 | 38 | 6 | 0.6 | 20
CC(=O)Nc1nc(-c2cccs2)cs1 | 0.7 | 54* | 5 | 0.5 | 31
CC1CSc2nc3sc4c(c3c(=O)n21)CCCC4 (configuration not stated) | 0.9 | 26 | 6 | 0.7 | 13
CCOC(=O)c1c(NC(=O)c2ccc(Br)o2)sc(C)c1CC | 0.6 | 33 | 12 | 0.7 | 39
COc1ccc(/C(O)=C2/C(=O)C(=O)N(Cc3cccnc3)C2c2ccccn2)cc1 (configuration not stated) | / | / | 8 | / | /
